In PubChem BioAssay AID1159580 (chemical genetic matrix, 2015):
Screen size: about 5,500 compounds; about 2,000 (36%) were called active. About 18% were inconclusive and are not listed. The list shows a part of the results. A number with no mark means an inactive call. Cut-off read from the data, not from the text of the source: active = normalized growth mostly below about 0.91 (no sharp cut-off); inconclusive = no clear call, values can overlap the other calls; inactive = mostly above about 0.92.

Test: chemical genetic growth profiling, strain panel (AID 1159580);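 note: tested at 20 µM; growth read once vehicle control cultures reached saturation at 30 °C; 1 = growth at the plate median or of vehicle wells; lower values mean less growth of the strain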
Details: S. cerevisiae deletion strains, growth OD

N#CC(C#N)=Cc1ccc(-c2ccccc2C(F)(F)F)o1
normalized growth (locus YAR019C, strain CDC15, hits give low values): 0.947 | normalized growth (locus YBL105C, strain PKC1, hits give low values): 0.946 | normalized growth (locus YBR135W, strain CKS1, hits give low values): 0.947 | normalized growth (locus YBR136W, strain MEC1, hits give low values): 0.947 | normalized growth (locus YBR160W, strain CDC28, hits give low values): 0.95 | normalized growth (locus YDL017W, strain CDC7, hits give low values): 0.947 | normalized growth (locus YDL028C, strain MPS1, hits give low values): 0.954 | normalized growth (locus YDL101C, strain DUN1, hits give low values): 0.925 | normalized growth (locus YDL108W, strain KIN28, hits give low values): 0.953 | normalized growth (locus YDL132W, strain cdc53, hits give low values): 0.947 | normalized growth (locus YDL214C, strain PRR2, hits give low values): 0.901 | normalized growth (locus YDR052C, strain DBF4, hits give low values): 0.957 | normalized growth (locus YDR054C, strain cdc34, hits give low values): 0.94 | normalized growth (locus YDR226W, strain ADK1, hits give low values): 0.943 | normalized growth (locus YDR477W, strain SNF1, hits give low values): 0.913 | normalized growth (locus YER123W, strain YCK3, hits give low values): 0.876 | normalized growth (locus YER133W, strain GLC7, hits give low values): 0.925 | normalized growth (locus YFL009W, strain cdc4, hits give low values): 0.94 | normalized growth (locus YFL029C, strain CAK1, hits give low values): 0.945 | normalized growth (locus YFR003C, strain YPI1, hits give low values): 0.944 | normalized growth (locus YFR019W, strain FAB1, hits give low values): 0.898 | normalized growth (locus YFR028C, strain CDC14, hits give low values): 0.94 | normalized growth (locus YGR040W, strain KSS1, hits give low values): 0.903 | normalized growth (locus YGR052W, strain FMP48, hits give low values): 0.871 | normalized growth (locus YGR092W, strain DBF2, hits give low values): 0.783 | normalized growth (locus YHR030C, strain SLT2, hits give low values): 0.875 | normalized growth (locus YHR079C, strain IRE1, hits give low values): 0.905 | normalized growth (locus YHR082C, strain KSP1, hits give low values): 0.906 | normalized growth (locus YHR205W, strain SCH9, hits give low values): 0.784 | normalized growth (locus YIL147C, strain SLN1, hits give low values): 0.948 | normalized growth (locus YJL095W, strain BCK1, hits give low values): 0.838 | normalized growth (locus YJL128C, strain PBS2, hits give low values): 0.866 | normalized growth (locus YJL157C, strain FAR1, hits give low values): 0.907 | normalized growth (locus YJR016C, strain ILV3, hits give low values): 0.95 | normalized growth (locus YJR066W, strain TOR1 (second series), hits give low values): 0.873 | normalized growth (locus YJR066W, strain TOR1, hits give low values): 0.893 | normalized growth (locus YKL048C, strain ELM1, hits give low values): 0.899 | normalized growth (locus YKL067W, strain YNK1, hits give low values): 0.89 | normalized growth (locus YKL101W, strain HSL1, hits give low values): 0.873 | normalized growth (locus YKL193C, strain SDS22, hits give low values): 0.942 | normalized growth (locus YKL203C, strain TOR2, hits give low values): 0.931 | normalized growth (locus YLR113W, strain HOG1, hits give low values): 0.758 (active) | normalized growth (locus YLR133W, strain CKI1, hits give low values): 0.891 | normalized growth (locus YLR403W, strain SFP1, hits give low values): 0.848 | normalized growth (locus YML070W, strain DAK1, hits give low values): 0.894 | normalized growth (locus YMR001C, strain CDC5, hits give low values): 0.94 | normalized growth (locus YMR205C, strain PFK2 (second series), hits give low values): 0.899 | normalized growth (locus YMR277W, strain FCP1, hits give low values): 0.935 | normalized growth (locus YNL006W, strain LST8, hits give low values): 0.949 | normalized growth (locus YNL020C, strain ARK1, hits give low values): 0.892 | normalized growth (locus YNL161W, strain CBK1, hits give low values): 0.941 | normalized growth (locus YNL183C, strain NPR1, hits give low values): 0.864 | normalized growth (locus YNL207W, strain RIO2, hits give low values): 0.943 | normalized growth (locus YNL222W, strain SSU72, hits give low values): 0.951 | normalized growth (locus YNL307C, strain MCK1 (second series), hits give low values): 0.788 | normalized growth (locus YOL078W, strain AVO1, hits give low values): 0.939 | normalized growth (locus YOL136C, strain PFK27, hits give low values): 0.851 | normalized growth (locus YOR061W, strain CKA2, hits give low values): 0.907 | normalized growth (locus YOR119C, strain RIO1, hits give low values): 0.964 | normalized growth (locus YOR231W, strain MKK1, hits give low values): 0.87 | normalized growth (locus YOR329C, strain SCD5, hits give low values): 0.944 | normalized growth (locus YPL031C, strain PHO85, hits give low values): 0.895 | normalized growth (locus YPL153C, strain RAD53, hits give low values): 0.907 | normalized growth (locus YPL204W, strain HRR25, hits give low values): 0.88 | normalized growth (locus YPL209C, strain IPL1, hits give low values): 0.947 | normalized growth (locus YPL256C, strain CLN2, hits give low values): 0.929 | normalized growth (locus YPR025C, strain CCL1, hits give low values): 0.948 | normalized growth (locus YPR106W, strain ISR1, hits give low values): 0.938 | normalized growth (locus YPR111W, strain DBF20, hits give low values): 0.916 | normalized growth (strain NNK1, hits give low values): 0.922 | normalized growth (strain TSCII, hits give low values): 0.935

CO/N=C(/C(=O)N[C@@H]1C(=O)N2C(C(=O)O)=C(CSc3nc(=O)c(O)nn3C)CSC12)c1csc(N)n1 (some centres not stated)
normalized growth (locus YAL013W, strain DEP1, hits give low values): 1 | normalized growth (locus YAL040C, strain CLN3, hits give low values): 1 | normalized growth (locus YCL061C, strain MRC1 (second series), hits give low values): 1 | normalized growth (locus YER002W, strain NOP16, hits give low values): 1.01 | normalized growth (locus YGR078C, strain PAC10, hits give low values): 1.01 | normalized growth (locus YJR075W, strain HOC1, hits give low values): 1 | normalized growth (locus YNL175C, strain NOP13, hits give low values): 1.01 | normalized growth (locus YNL197C, strain WHI3, hits give low values): 1.01 | normalized growth (locus YNL224C, strain SQS1, hits give low values): 1 | normalized growth (locus YOR083W, strain WHI5 (second series), hits give low values): 1 | normalized growth (locus YPL055C, strain LGE1, hits give low values): 1.01
